Experimental findings from PubChem BioAssay are described below.

Values without a mark were called inactive. Activity calls are given as the source filed them. Rule as the data show it: active = fold change permeability below about 0.7 or above about 1.3; inactive = in between.

The nature of this test: compounds altering in vitro BBB leakiness – cell-based, FITC-avidin fluorescence, HTS, primary screen (AID 1963498). Also: test concentration not given here. Particulars: brain endothelial barrier, actives lie on both sides.

For `NC(=O)C1=CN(C2OC(COP(=O)(O)OP(=O)(O)OC[C@H]3O[C@@H](n4cnc5c(N)ncnc54)C(OP(=O)(O)O)[C@H]3O)C(O)C2O)C=CC1` (some centres not stated), the fold change permeability is 0.9. For `CC#C[C@]1(O)CC[C@H]2[C@@H]3CCC4=CC(=O)CCC4=C3[C@@H](c3ccc(N(C)C)cc3)C[C@@]21C` the value was 0.8. For `Nc1ccn([C@@H]2O[C@H](CO)[C@@H](O)[C@@H]2O)c(=O)n1` the value was 1. With `O=C1CCc2cc(OCCCCc3nnnn3C3CCCCC3)ccc2N1`, the fold change permeability is 0.9. For `COc1ccccc1-c1cc(Nc2cccc(CS(N)(=O)=O)c2)ncn1` the value was 0.9; for `NCCS(=O)O`, 1.

For the compound `Cc1c(C(=O)N2CCOc3ccc(-c4ccc(N)nc4)cc3C2)ccc(S(C)(=O)=O)c1F`, the fold change permeability was 1.2. With `NO` the figure was 1.1; with `O=C(c1ccc(Br)cc1)N1CC2C3CCC(O3)C2C1` (configuration not stated), 1.2; with `Cc1cccc(C2CN(C)CCc3c2cc(O)c(O)c3Cl)c1` (configuration not stated), 0.7 (active). As for `C=C[C@@]1(C)CC(=O)[C@]2(O)[C@@]3(C)[C@@H](O)CCC(C)(C)[C@@H]3[C@H](O)[C@H](OC(C)=O)[C@@]2(C)O1`, the fold change permeability is 0.8.

`Clc1ccccc1C(c1ccccc1)(c1ccccc1)n1ccnc1`: the fold change permeability was 1.2.

As for `CCCC(C)NC(=O)c1ccc(Cl)c(Cl)c1` (configuration not stated), the fold change permeability was 1.2. With `COc1ccc(-n2c(SCc3nc(-c4ccc(C)cc4)no3)nnc2-c2ccncc2)cc1` the figure was 0.8; with `CN=c1nc(-c2ccccc2)n(-c2ccccc2)s1`, 2.1 (active); with `CC1(C)NC(=O)N(c2ccc([N+](=O)[O-])c(C(F)(F)F)c2)C1=O`, 1.1. With `Cc1ccc(N(CC2=NCCN2)c2cccc(O)c2)cc1` the figure was 1.1; with `c1ccc2c(CC3=NCCN3)cccc2c1`, 0.9; with `NC(N)=NCCCCN=C(N)N`, 1.2. With `O=c1[nH]c2cc([N+](=O)[O-])c([N+](=O)[O-])cc2[nH]c1=O`, the fold change permeability was 1.2.

As for `CNS(=O)(=O)CCc1ccc2[nH]cc(C3CCN(C)CC3)c2c1`, the fold change permeability was 1. With `CCN1C(=O)C=CC1=O` the figure was 1; with `CCCCCC[C@@H]([C@@H](C)O)n1cnc2c(N)ncnc21`, 0.7 (active). For `COc1cc2c(cc1-c1c(C)noc1C)ncc1[nH]c(=O)n([C@H](C)c3ccccn3)c12` the value was 1.1. With `c1cnc2c(c1)ccc1cccnc12` the figure was 1.2. Take `Oc1cc(O)cc(/C=C/c2ccc(O)c(O)c2)c1`: the fold change permeability was 0.7 (active). For `CC(C)NCC(O)COc1ccc(CCOCC2CC2)cc1` (configuration not stated), the fold change permeability is 1.2. For `CC(=O)C1=C(C)N(c2cccc(C(F)(F)F)c2)C(=O)N[C@@H]1c1ccc(C#N)nc1`, the fold change permeability is 1.1. For `O=C(NCCO)c1cccc(-c2cc(Nc3ccc(OC(F)(F)F)cc3)ncn2)c1` the value was 1.4 (active); for `CC(=O)N=c1sc(S(N)(=O)=O)nn1C`, 1.4 (active); for `CCCCCCN(CCCCCC)C(=O)Cc1c(-c2ccc(F)cc2)[nH]c2ccccc12`, 1.4 (active). With `O=C(Nc1cc(C(F)(F)F)cc(C(F)(F)F)c1)Nc1c(Br)cc(Br)cc1-c1nn[nH]n1` the figure was 0.9.
